From PubChem BioAssay
CYP2C19 inh: blockers of cytochrome P450 2C19 activity – biochemical, luminescence, ADME assay, primary screen; AID 778, 2007; P33261; hit rate 21% among 96,000; CYP2C19 Supersomes, luciferin-H EGE luminescence, 30 min; inhibition, % at 5 µM;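 active = CYP2C19 inhibition above a set limit at 5 µM in the primary screen, cut at about 50% in these data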
CYP2C9 inh: blockers of cytochrome P450 2C9 activity – biochemical, luminescence, ADME assay, primary screen; P11712; CYP2C9 Supersomes, luciferin-H conversion; hit rate 20% among 96,000; inhibition, % at 5 µM;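 active = blocking of liver enzyme CYP2C9 beyond about 50% at 5 µM, limit read from the data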
CYP2C19 activ: human CYP2C19 activators, primary screen, biochemical, luminescence; AID 1025, 2008; recombinant CYP2C19, luciferin-H EGE luminescence; active compounds read high; 0 = fully inhibited enzyme, 1 = untreated enzyme; 96,000 tested, under 10 active; activation factor at 5 µM; Cytochrome P450 2C19 (Homo sapiens), P33261;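 active = activation factor of at least 2 at 5 µM in the primary screen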
PLAP activator: PLAP enzyme activators, biochemical, luminescence, HTS. Alkaline phosphatase, placental type (Homo sapiens), P05187. purified PLAP enzyme, luminescent substrate read-out; active compounds read high. activation fold at 20 µM. hit rate 1.2% among 96,000. AID 696, 2007; in the data active = activation fold above about 2
Target sequence (P05187 whole entry, looked up): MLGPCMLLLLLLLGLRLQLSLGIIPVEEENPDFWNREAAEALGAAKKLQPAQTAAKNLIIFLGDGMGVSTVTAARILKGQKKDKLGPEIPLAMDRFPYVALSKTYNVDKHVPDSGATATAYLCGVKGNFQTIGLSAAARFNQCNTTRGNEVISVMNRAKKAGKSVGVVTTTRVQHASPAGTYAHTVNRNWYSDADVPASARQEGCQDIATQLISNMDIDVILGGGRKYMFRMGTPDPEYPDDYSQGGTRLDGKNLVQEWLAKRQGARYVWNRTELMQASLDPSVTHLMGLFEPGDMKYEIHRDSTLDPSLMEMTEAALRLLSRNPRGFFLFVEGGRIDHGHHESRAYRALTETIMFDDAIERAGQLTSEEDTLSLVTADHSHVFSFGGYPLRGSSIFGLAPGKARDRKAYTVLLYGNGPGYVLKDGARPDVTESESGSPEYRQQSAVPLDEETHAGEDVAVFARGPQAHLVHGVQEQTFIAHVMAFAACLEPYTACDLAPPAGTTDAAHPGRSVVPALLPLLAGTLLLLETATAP
CYP2C9 activ: human CYP2C9 activators, primary screen, biochemical, luminescence | Cytochrome P450 2C9 (Homo sapiens), P11712 | recombinant CYP2C9, luciferin-H conversion; active compounds read high; factor 1 = untreated enzyme, 0 = blocked | activation factor at 5 µM | hit rate 1.4% among 96,000 | AID 1024, 2008;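 active = activation factor of 2 or more for CYP2C9 at a 5 µM dose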
Hits are given with their value; – = inactive; · = no result given. Only some compounds are listed: those with a hit (about 31% of all), similar ones and a draw of the others.

SMILES	CYP2C19 inh	CYP2C9 inh	CYP2C19 activ	PLAP activator	CYP2C9 activ
CN(c1ccc(C(=O)N2CCN(Cc3ccc4c(c3)OCO4)CC2)cc1)S(=O)(=O)c1ccccc1	79	94	–	–	–
CCOC(=O)CC(=O)Nc1ccc(Br)cc1C(=O)O	–	–	–	–	–
CCOC(=O)NC(=O)CN1C(=O)NC(C)(c2ccccc2)C1=O (stereo not drawn)	–	–	–	–	–
O=C(c1ccc(Br)o1)N(c1ccc(Br)cc1)C1C=CS(=O)(=O)C1 (stereo not drawn)	86.1	58.8	–	–	–
COc1nc(Oc2ccc(=O)[nH]n2)nc(N2CCOCC2)n1	–	–	–	–	–
CC(C)N(Cc1nnc(-c2ccccc2Cl)o1)C(=O)c1cccc(C#N)c1	–	–	–	–	–
CC12C=CC3(CN(Cc4ccccc4)C(=O)C3C1C(=O)NCc1ccco1)O2 (stereo not drawn)	–	–	–	–	–
Cc1ccc(S(=O)(=O)N2CCC(C(=O)N[C@@H](C)C(=O)NC3CCCCC3)CC2)cc1	–	–	–	–	–
CC(C(=O)O)N1C(=O)CSc2ncccc21 (stereo not drawn)	–	–	–	–	–
COc1cc(OC)cc(-c2nnc(Nc3nc4c(F)cccc4s3)o2)c1	–	–	–	2.6	–
Cc1cc(NS(=O)(=O)c2ccc(NC(=S)NC(=O)c3ccc(Cl)cc3Cl)cc2)no1	–	–	–	–	–
COc1ccc(CCNC(=O)CSc2ccc(-c3ccccc3)nn2)cc1OC	70.7	–	–	–	–
N#CCn1nnc(-c2ccc3c(c2)OCO3)n1	66.9	–	–	–	–
Cc1ccc(/C=c2\sc3n(c2=O)CN(c2ccc(Br)cc2)CN=3)o1	–	62	–	–	–
Cn1nc(C(F)(F)F)c(C#N)c1N1CCN(c2ccc(F)cc2)CC1	78.3	82.1	–	–	–
O=C(O)c1cccc(NS(=O)(=O)c2ccc3nnn(O)c3c2)c1	–	–	–	–	–
CCOC(=O)c1cc(C(=O)Nc2ccccc2F)nn1C	–	–	–	–	–
Nc1nnc(SCC(=O)c2ccccc2)s1	–	–	–	–	–
CCOC(=O)NC1(C(F)(F)F)NC(=O)N(C2CCCCC2)C1=O (stereo not drawn)	–	–	–	–	–
COc1ccc(NC(=O)c2ccco2)c(OC)c1	–	–	–	–	–
O=C(NCC(c1cccnc1)N1CCN(c2ccc(F)cc2)CC1)OCc1ccccc1 (stereo not drawn)	85.3	82.3	–	–	–
O=C(c1cc(C2CC2)on1)N1CCOCC1	–	–	–	–	–
COc1ccc(O)c(-c2cc(-c3cccc(Br)c3)n[nH]2)c1	–	61.4	–	–	–
O=C(Nc1ccccc1N1CCN(C(=O)c2ccc(Cl)cc2)CC1)c1ccc(Br)cc1	65.5	81.8	–	–	–
CCOC(=O)c1c(C)c(C(=O)NC(C)COC)c(C)n1CC (stereo not drawn)	–	–	–	–	–
SMILES	CYP2C19 inh	CYP2C9 inh	CYP2C19 activ	PLAP activator	CYP2C9 activ
C=CCOC(=O)COc1ccc2c(C)c(C)c(=O)oc2c1	55	–	–	–	–
CS(=O)(=O)N1CCCC(C(=O)NCCCN2CCC(Cc3ccccc3)CC2)C1 (stereo not drawn)	–	–	–	–	–
O=C(NCC(c1cccnc1)N1CCN(c2ccc(F)cc2)CC1)c1cccc(Cl)c1 (stereo not drawn)	–	52.1	–	–	–
CCOC(=O)c1cc2sccc2n1CC(=O)N1CCCc2ccccc21	98	94	–	–	–
CCOC(=O)CC1ON(C)C(=O)N1c1ccc([N+](=O)[O-])cc1 (stereo not drawn)	98	–	–	–	–
Cn1c(=O)c2c(-c3ccccc3)n(-n3cnnc3)cc2n(C)c1=O	–	–	–	–	–
Cc1cc(Cl)ccc1NC(=S)Nc1cccnc1	54	–	–	–	–
O=C(NC(NC1CCS(=O)(=O)C1)C(=O)c1ccccc1)c1ccc(Cl)cc1 (stereo not drawn)	–	–	–	–	–
CCCCN(CCCNc1ncnc2nc[nH]c12)c1ccccc1	–	56.0	–	–	–
O=C(CC(Nc1ccccc1)C(=O)O)c1ccccc1 (stereo not drawn)	–	–	–	–	–
COc1ccc(Cl)cc1NC(=O)c1cccnc1	–	–	–	–	2.6
COC(=O)Cn1c(CCS(=O)(=O)c2ccc(C)c(C)c2)nc2ccccc21	60.9	–	–	–	–
COc1ccccc1Cn1c(=O)c2ccccc2n2c(Sc3ncnc4sccc34)nnc12	60.7	57.4	–	–	–
Cc1ccc(-n2c(Cn3nc(C(F)F)cc3C(F)F)n[nH]c2=S)cc1	–	–	–	–	–
COc1ccc(/C=N/NC(=O)C(=O)NCc2cccnc2)cc1OC	–	–	–	–	–
Cc1noc(C)c1COC(=O)c1cc(=O)[nH]c2ccccc12	60	80	–	–	–
COc1ccc(S(=O)(=O)NCc2cccs2)cc1	94.8	–	–	–	–
O=C(COC(=O)c1cc(S(=O)(=O)N2CCc3ccccc3C2)ccc1Cl)NCc1ccco1	–	66	–	–	–
Clc1ccc(OCCn2ccnc2)c(Br)c1	97	95	–	–	–
CC12CCC(C(=O)Nc3ncc([N+](=O)[O-])s3)(OC1=O)C2(C)C (stereo not drawn)	–	–	–	–	–
CCOC(=O)c1cc2occc2n1CC(=O)N1CCCc2ccccc21	96	87	–	–	–
Cc1ccc(C(=O)C2=C(O)C(=O)N(CCN3CCOCC3)C2c2ccccn2)o1 (stereo not drawn)	–	–	–	–	–
COc1ccccc1N1CCN(CC(O)c2ccc3cc[nH]c3c2)CC1 (stereo not drawn)	–	–	–	–	–
O=C(OCc1cc2ccccc2[nH]c1=O)C1CCCO1 (stereo not drawn)	–	–	–	–	–
CCN(CCNC(=O)C1CCCN(S(=O)(=O)c2cnc[nH]2)C1)c1ccccc1 (stereo not drawn)	90.3	94.9	–	–	–
SMILES	CYP2C19 inh	CYP2C9 inh	CYP2C19 activ	PLAP activator	CYP2C9 activ
CCN(CC)CCOCCOc1cc(C)c(Cl)c(C)c1	–	–	–	–	–
COC(=O)c1cc(=O)n(Cc2ccco2)c(=Nc2ccc(F)c(Cl)c2)s1	64	69	–	–	–
COc1ccc(-c2nnnn2C)cc1S(=O)(=O)NCc1ccccc1	–	–	–	–	–
CC(C)CC(NC(=O)C1CCC(C)CC1)C(=O)Nc1cccnc1 (stereo not drawn)	–	–	–	–	–
COC(=O)c1c(S(=O)(=O)NCc2ccccc2)sc(C(=O)O)c1C	–	61.6	–	–	–
Cc1nc(C)c(C(=O)N/N=C/c2cn(C)c3ccccc23)s1	53	–	–	–	–
COc1ccc(C(CNC(=O)c2ccc3c(c2)C(=O)N(CCC(C)C)C3=O)N2CCOCC2)cc1 (stereo not drawn)	88	88	–	–	–
